CHOP inhibitor – inhibitors of CHOP induction in ER stress response; CHO-K1 CHOP-promoter luciferase, tunicamycin-induced, 15-18 h; inhibition, % at 10 µM; actives 3.8% (n = 220,000); AID 2732;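 active means compounds that reduced the stress-induced luciferase reporter signal by more than about 70% of percent inhibition, limit read from the data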;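 further: 0% = tunicamycin plus vehicle and 100% = wells without tunicamycin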
WT yeast gro inh – growth inhibition of WT yeast, mitochondrial fusion screen; mitochondrial fusion phenotypic screen, WT strain; inhibition, % at 10 µM; actives 2.1% (n = 190,000); in the data active means inhibition above about 58%; tested in S. cerevisiae
RAM inhibit – inhibitors of the yeast RAM network | inhibition, % at 50 µM | actives 1.8% (n = 190,000) | S. cerevisiae dse1pr::URA3 reporter, 5-FOA growth OD615, 2 d; analog-sensitive cbk1-as2 kinase mutant strain;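 active means inhibition above a set limit, 3 SD over mean compound inhibition, cut at about 8.4% in these data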;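 further: 0% = DMSO-only wells with no growth and 100% = 10 µM 1-NA-PP1 full growth; inhibition rescues growth on 5-FOA so higher OD means more RAM inhibition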
L major viab – reduces viability of Leishmania major promastigotes | inhibition, % at 10 µM | actives 9% (n = 200,000) | resazurin fluorescence viability | AID 1063; in the data active means inhibition above about 50%;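 further: promastigotes grown with compound for 44 hours at 28 °C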
Active calls of the source: *; / = not tested or not shown. Hits are enriched below; roughly 13% of the tested compounds scored in any of these assays.

SMILES	CHOP inhibitor	WT yeast gro inh	RAM inhibit	L major viab
Cc1cc(=O)[nH]c(N/N=C/c2cn(CCC#N)nc2-c2ccccc2)n1	-4	10	1	-3
Cc1[nH]n(-c2ncc(-c3ccccc3)s2)c(=O)c1C(c1ccc(Br)cc1)C(C#N)C#N (stereo unspecified)	47	-4	11*	81*
CN=c1scc(-c2ccccc2Br)n1/N=C/c1ccc[nH]1	14	73*	2	14
CCOC(=O)C1CCCN(C(=O)c2ccc(Cn3c(=S)[nH]c4cc(C(=O)OC)ccc4c3=O)cc2)C1 (stereo unspecified)	19	-3	5	13
Cc1ccc2c(c1)-c1cc(C)nn1C(c1sccc1C)N2 (stereo unspecified)	24	-8	10*	5
CC1(C)CC(N2CCCC2)=CC(=[N+]2CCCCCC2)C1	33	1	-1	100*
CN(c1ccccc1)c1nc(-n2ccnc2)nc(-n2ccnc2)n1	4	36	0	6
CN(C)c1ccc(/C=C/C=C2/SC(=S)N(c3ccccc3)C2=O)cc1	34	22	11*	18
CCOC(=O)N1CCN(CC(=O)Nc2sccc2C#N)CC1	-18	-7	0	8
O=C(CNC(=S)N(Cc1ccccc1)Cc1ccccc1F)NCCc1ccccc1	35	64*	11*	27
CCOc1ccc2c(c1)C(C)=CC(C)(C)N2C(=O)Nc1ccccc1F	19	-20	0	68*
CCOC(=O)Cc1csc(NC(=S)NC(=O)c2ccc(C)cc2)n1	26	0	9.7*	6
O=S(=O)(c1ccccc1)c1cnn2c(C(F)(F)F)cc(-c3ccccc3)nc12	12	40	1	4
O=[N+]([O-])c1cccc(/C=C/c2nc3ccc([N+](=O)[O-])cc3[nH]2)c1	17	11	2	55*
O=C(/C=C/c1cccc([N+](=O)[O-])c1)c1cccs1	-32	10	3	89*
CN1CCN(Cc2cc(COCc3ccccc3)c3cccnc3c2O)CC1	/	-1	-1	100*
Cc1ccc2c(c1)NC(=O)c1cc([N+](=O)[O-])ccc1O2	10	3	3	0
Cc1ccn2cc(C(=O)Nc3nnc(C)s3)nc2c1	47	5	3	-3
O=C(NC(=S)N1CCN(c2ccc(O)cc2)CC1)c1cccs1	5	/	/	/
CCOc1ccccc1C(=O)N[C@H](C(=O)OCc1cc([N+](=O)[O-])cc2c1OCOC2)C(C)C	23	9	8.8*	46
CC(C)(C)NC(=S)NCc1ccncc1	8	1	1	1
O=C(NNS(=O)(=O)c1cc(Cl)cc(Cl)c1)c1sccc1-n1cccc1	2	23	5	1
Fc1ccc(C2CC(c3cccs3)=NN2C(=S)Nc2ccccc2)cc1 (stereo unspecified)	0	20	5	53*
CN(C)CC(C)(C)CNC(=S)NCc1ccc2c(c1)OCO2	23	5	0	-2
COCCN(C(=O)CN1CCN(S(=O)(=O)c2ccc(F)cc2)CC1)c1c(N)n(Cc2ccccc2)c(=O)[nH]c1=O	27	-15	0	-7
SMILES	CHOP inhibitor	WT yeast gro inh	RAM inhibit	L major viab
CCCCN(C)C(=O)C1CCN(CCCc2ccccc2)CC1	-9	5	1	82*
Cc1ccc(NC(=O)/C=C\C(=O)NCC(=O)O)cc1C	1	-14	1	-3
CSc1ncc(CN2CCc3c([nH]c4ccccc34)C2c2cccc(O)c2)cn1 (stereo unspecified)	86*	40	1	12
CCOc1ccc2nc(SCC(=O)N3c4ccccc4Sc4ccccc43)c(C#N)cc2c1	-2	-2	5	62*
O=C(CNC(=O)c1ccccc1)N/N=C/c1cccs1	0	-3	1	9
Cc1ccc2nc(SC(C(=O)c3ccccc3)c3ccccc3)nc(C)c2c1 (stereo unspecified)	-12	-8	4	92*
COc1ccccc1NS(=O)(=O)c1cccc(C(=O)OCc2nc3ccccc3s2)c1	44	37	8.4*	90*
O=C(O)/C(=C\C(=O)c1ccccc1)Nc1ccccc1	-18	/	/	/
NC(=O)CSc1nnc(-c2cccc(S(=O)(=O)N3CCCCC3)c2)o1	12	/	/	/
O=S(=O)(NC1c2cccc3cccc(c23)C1N1CCN(CCO)CC1)c1ccccc1 (stereo unspecified)	2	/	2	71*
Cc1cccc(NC(=O)c2ccccc2NC(=O)C2CCCCC2)c1C	78*	3	2	8
Cc1ccc(NC(=O)c2ccc(NCCc3ccccc3)c([N+](=O)[O-])c2)cc1F	-14	22	8	89*
O=C(Nc1cccc2ccccc12)c1nn(C23CC4CC(CC(C4)C2)C3)cc1[N+](=O)[O-]	-5	11	4	81*
CC(C)C(NC(=O)c1ccccc1)C(=O)OCc1cc([N+](=O)[O-])cc2c1OCOC2 (stereo unspecified)	2	-10	1	4
COc1ccc(-c2oc(NC(=O)c3ccc(C)cc3)c(C#N)c2-c2ccc(OC)cc2)cc1	9	10	5	24
O=C(NCc1cn(-c2ccccc2)nc1-c1ccccc1)c1cccc([N+](=O)[O-])c1	26	20	5	25
CC(C)(C)c1cc(C(=O)NCc2cc(F)cc3c2OCOC3)n(Cc2ccccc2)n1	9	/	/	/
Cc1cc(Oc2cnn(C(C)(C)C)c(=O)c2Cl)cc(C(C)C)c1	8	67*	3	10
O=C1CCCC/C1=C\Nc1ccc(S(=O)(=O)Nc2cnc3ccccc3n2)cc1	8	/	/	/
COc1ccc(C/C(C)=N/NS(=O)(=O)c2ccc(Br)cc2)cc1	22	13	-1	3
CCOC(=O)c1ccc(NC(=S)NCCCN2CCOCC2)cc1	-9	0	2	0
Cc1csc(NC(=O)CSc2nnc(Cc3cccn3C)n2CCc2ccccc2)n1	21	7	2	51*
N#C/C(=C/c1ccc(CNC(=O)C(=O)Nc2cc(Cl)cc(Cl)c2)o1)C(=O)NCc1cccnc1	82*	-1	8.6*	-5
COc1cccc(CC2(CO)CCN(Cc3ccc(NC(C)=O)cc3)CC2)c1	-1	2	0	-6
CCC(C)c1ccccc1NC(=O)Cc1coc2cc3c(cc12)CCC3 (stereo unspecified)	64	37	9.5*	5
SMILES	CHOP inhibitor	WT yeast gro inh	RAM inhibit	L major viab
Cc1cc(C(=O)COC(=O)CN=C2NS(=O)(=O)c3ccccc32)c(C)n1CCc1ccc(Cl)cc1	5	-10	4	-6
Cc1ccc(NC(=O)CCC(=O)c2ccc(F)cc2)cc1Cl	79*	-6	2	-1
Cc1ccc(OCCn2c(C)c(/C=N/n3cnnc3)c3ccccc32)cc1	81*	13	3	10
COc1ccccc1N1CCN(C(CNS(=O)(=O)c2cccs2)c2cccnc2)CC1 (stereo unspecified)	20	-7	-1	83*
COc1ccccc1-n1cc(C(=O)N2CCCC(CO)(Cc3ccccc3C)C2)cn1 (stereo unspecified)	11	12	4	19
Cc1ccc(Cl)cc1NC(=S)N(Cc1cccs1)C1CCCC1	82*	22	2	-1
Cc1nn(C(C)(C)C)c(OC(=O)c2ccco2)c1Sc1ccccc1	75*	-22	6	-2

Screening results (PubChem BioAssay)
